Some test systems named below: MST4; MTOR; MUSK; MYLK2; MYLK4; MYLK; MYO3A; MYO3B; NDR2; NEK10; NEK11; NEK1; NEK2; NEK3; NEK4; NEK5; NEK6.
Details in all cases: concentration: 1 μM, replicates: in singlicate; n = 1
For another test, the system named is T1, MST2.
T1 construct: gene STK3

For the next test, the system named is T2, MST3.
T2 construct: gene STK24

A further test deals with T3, NDR1.
T3 construct: gene STK38
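Also: KINOMEscan kinase panel screen.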

Consider `Cc1cc(-c2ccc3c(c2)CC[C@@H](N[C@@H](C)c2ccccc2)C3)cnc1N.Cl` [GW412617], for which the “%Inh” value in the test on MST2 came to 15%; with MST3, 0%; in the test on MST4, 0%; with MTOR, 14%; with MUSK, 28%; with MYLK2 it was 21%. Besides, the “%Inh” value in the test on MYLK4 turned out to be 8%; in the test with MYLK, 10%; in the test with MYO3A, 0%; in the test on MYO3B, 0%; in the test with NDR1, 0%; in the test with NDR2, 0%. Also, the “%Inh” value was determined as 63% with NEK10; 20% in the test on NEK11; 0% in the test with NEK1; 3% in the test on NEK2; 0% with NEK3; 16% in the test with NEK4. Also, the “%Inh” value was found to be 0% with NEK5 and 14% with NEK6.
As to `COc1cc2nccc(Nc3ccc(NC(=O)c4ccc(C)cc4)c(O)c3)c2cc1OC.Cl` [GW440132], the “%Inh” value is on record as 0% in the test on MST2; 0% with MST3; 0% with MST4; 4% in the test on MTOR; 13% in the test on MUSK; 4% with MYLK2. For the same molecule, the “%Inh” value with MYLK4 was 0%; in the test on MYLK, 11%; in the test with MYO3A, 10%; in the test on MYO3B, 0%; in the test on NDR1, 0%; in the test on NDR2, 0%. Besides, the “%Inh” value in the test with NEK10 is 0%; in the test with NEK11 it was 0%; in the test on NEK1 it was 2%; in the test on NEK2 it was 0%; in the test on NEK3 it was 0%; in the test with NEK4 it was 0%. Besides, the “%Inh” value with NEK5 came to 14%; with NEK6, 0%.
For the molecule `O=C(O)COc1ncnc2cc(-c3ccc4[nH]ncc4c3)sc12`, the “%Inh” value with MST2 is listed as 40%; in the test on MST3, 24%; in the test on MST4, 0%; with MTOR, 14%; in the test on MUSK, 9%; in the test with MYLK2, 31%. Further, the “%Inh” value in the test with MYLK4 stood at 22%; with MYLK, 7%; in the test on MYO3A, 0%; in the test with MYO3B it was 0%; in the test on NDR1 it was 24%; in the test on NDR2, 0%. The “%Inh” value in the test on NEK10 is recorded as 48%; with NEK11 it was 1%; with NEK1 it was 0%; in the test on NEK2, 0%; in the test with NEK3, 87%; with NEK4, 10%. Also, the “%Inh” value in the test on NEK5 came out at 25%; in the test on NEK6 it was 22%.
On to `COc1cc(Nc2nccc(N3CCC(NC(=O)Nc4cc(C)ccc4C)C3)n2)cc(OC)c1OC` (stereo not drawn) [GSK1379762], for which the “%Inh” value in the test on MST2 is 0%; with MST3, 6%; with MST4, 0%; with MTOR it was 10%; with MUSK it was 25%; with MYLK2, 6%. Further, the “%Inh” value in the test with MYLK4 was 0%; with MYLK, 12%; in the test with MYO3A, 2%; with MYO3B it was 0%; in the test with NDR1, 0%; in the test on NDR2, 0%. For the same molecule, the “%Inh” value in the test on NEK10 is given as 20%; in the test on NEK11, 0%; with NEK1 it was 22%; in the test with NEK2, 25%; in the test on NEK3, 9%; with NEK4, 4%. For the same molecule, the “%Inh” value with NEK5 amounted to 91.6%; with NEK6 it was 1%.
With `COC(=O)c1c(-c2ccccc2)c2cc(C(=O)O)ccc2c(=O)n1Cc1ccccc1`, the “%Inh” value in the test on MST2 is 12%; with MST3, 0%; with MST4, 9%; in the test on MTOR, 25%; in the test on MUSK, 0%; in the test with MYLK2, 8%. Besides, the “%Inh” value with MYLK4 stood at 0%; with MYLK it was 0%; in the test with MYO3A, 0%; with MYO3B it was 0%; in the test on NDR1 it was 2%; in the test with NDR2 it was 0%. For the same molecule, the “%Inh” value is 9% with NEK10; 0% in the test with NEK11; 22% in the test on NEK1; 0% in the test with NEK2; 31% in the test on NEK3; 0% with NEK4. Besides, the “%Inh” value in the test on NEK5 and in the test on NEK6 was 0% each time.
With `O=c1cc(N2CCOCC2)nc2n(Cc3cccc(Cl)c3Cl)ccn12` [GSK2286295], the “%Inh” value with MST2 was found to be 0%; in the test with MST3, 0%; in the test on MST4, 0%; in the test on MTOR, 17%; in the test with MUSK, 8%; in the test with MYLK2 it was 2%. Further, the “%Inh” value turned out to be 0% in the test on MYLK4; 25% in the test with MYLK; 0% with MYO3A; 8% with MYO3B; 12% in the test with NDR1; 0% in the test with NDR2. Besides, the “%Inh” value in the test with NEK10 was 0%; in the test with NEK11, 0%; in the test on NEK1 it was 0%; with NEK2, 4%; with NEK3, 1%; with NEK4 it was 6%. Moreover, the “%Inh” value with NEK5 worked out at 4%; with NEK6 it was 0%.
As to `O=C(Nc1n[nH]c2nc(-c3nccs3)c(Br)cc12)C1CC1` [SB-742251], the “%Inh” value is 0% in the test with MST2; 0% in the test on MST3; 0% with MST4; 16% in the test on MTOR; 0% with MUSK; 93.4% in the test with MYLK2. The “%Inh” value with MYLK4 came to 23%; with MYLK, 7%; in the test on MYO3A it was 0%; with MYO3B, 0%; with NDR1, 0%; in the test with NDR2, 0%. In addition, the “%Inh” value in the test with NEK10 came out at 0%; in the test with NEK11 it was 48%; in the test on NEK1, 0%; in the test with NEK2, 0%; in the test with NEK3 it was 8%; with NEK4 it was 21%. Also, the “%Inh” value in the test on NEK5 is reported as 10%; in the test on NEK6, 0%.
For the molecule `Cc1cccc(-c2nc(Nc3ccc4[nH]ncc4c3)c3ccccc3n2)n1` [GW857175], the “%Inh” value in the test with MST2 stood at 0%; in the test on MST3, 10%; with MST4, 27%; with MTOR, 0%; in the test on MUSK, 0%; in the test with MYLK2 it was 7%. Besides, the “%Inh” value with MYLK4 is on record as 32%; with MYLK it was 32%; with MYO3A, 0%; in the test with MYO3B it was 0%; in the test with NDR1, 26%; in the test on NDR2, 5%. The “%Inh” value turned out to be 54% in the test on NEK10; 7% in the test with NEK11; 0% in the test with NEK1; 4% with NEK2; 18% in the test with NEK3; 27% with NEK4. Also, the “%Inh” value in the test on NEK5 came out at 8%; with NEK6 it was 3%.
Turning to `Fc1cccc(COc2nnc(-c3ccc4c(c3)CCO4)o2)c1`, the “%Inh” value in the test on MST2 is listed as 0%; in the test with MST3 it was 25%; in the test on MST4, 0%; in the test with MTOR, 3%; in the test with MUSK it was 3%; in the test with MYLK2, 0%. The “%Inh” value with MYLK4 worked out at 4%; in the test on MYLK it was 0%; in the test with MYO3A, 0%; with MYO3B, 5%; in the test with NDR1 it was 0%; in the test with NDR2, 4%. Besides, the “%Inh” value was determined as 0% in the test on NEK10; 0% in the test with NEK11; 10% in the test on NEK1; 0% with NEK2; 12% in the test with NEK3; 0% in the test on NEK4. Further, the “%Inh” value with NEK5 and in the test on NEK6 was 0% in each case.
Turning to `CC(C)(C)c1ccc(C(=O)Nc2cn3cc(-c4cccnc4)ccc3n2)cc1`, the “%Inh” value in the test with MST2 was found to be 42%; in the test with MST3, 38%; with MST4 it was 0%; in the test with MTOR, 11%; in the test with MUSK it was 17%; in the test with MYLK2, 53%. Besides, the “%Inh” value with MYLK4 came to 11%; with MYLK it was 28%; in the test with MYO3A it was 8%; in the test on MYO3B, 22%; in the test with NDR1 it was 49%; with NDR2, 0%. Further, the “%Inh” value in the test on NEK10 came to 2%; in the test on NEK11 it was 0%; in the test on NEK1, 13%; in the test with NEK2, 8%; in the test with NEK3, 54%; in the test on NEK4, 0%. Also, the results for the “%Inh” value in the test with NEK5 and in the test on NEK6 were 31% and 13%, respectively.
As to `Cn1ccc2ncnc(Oc3cccc(C(=O)Nc4ccccc4)c3)c21`, the “%Inh” value in the test on MST2 was determined as 13%; in the test with MST3, 20%; in the test with MST4, 7%; with MTOR, 0%; in the test on MUSK, 0%; with MYLK2 it was 0%. Also, the “%Inh” value is 4% with MYLK4; 0% in the test with MYLK; 0% in the test with MYO3A; 4% with MYO3B; 14% with NDR1; 0% with NDR2. Besides, the “%Inh” value in the test with NEK10, with NEK11, with NEK1, in the test with NEK2, with NEK3 and in the test with NEK4 was 0% in each case. The entries for the “%Inh” value with NEK5 and with NEK6 were 0% and 17%, respectively.
For the molecule `Cc1ccccc1-n1cnc2c(N)ncnc21` [SKF-97510], the “%Inh” value in the test with MST2 is given as 15%; with MST3 it was 18%; with MST4, 0%; with MTOR, 0%; with MUSK, 0%; in the test on MYLK2, 0%. Besides, the “%Inh” value with MYLK4 was 0%; in the test on MYLK, 0%; in the test with MYO3A, 0%; in the test with MYO3B, 42%; in the test on NDR1 it was 0%; in the test with NDR2 it was 20%. Moreover, the “%Inh” value in the test on NEK10 is 0%; with NEK11 it was 0%; in the test on NEK1, 11%; with NEK2 it was 0%; in the test on NEK3, 0%; in the test with NEK4, 0%. The “%Inh” value in the test on NEK5 is listed as 9%; in the test with NEK6, 0%.
As for `CC(=O)Nc1nc2cnc(Nc3cc(NC(=O)c4cccc(CCC#N)c4)ccc3C)nc2s1`, the “%Inh” value was 27% with MST2; 3% with MST3; 0% in the test with MST4; 0% with MTOR; 0% in the test on MUSK; 0% in the test on MYLK2. For the same molecule, the “%Inh” value is reported as 6% in the test on MYLK4; 27% with MYLK; 13% in the test on MYO3A; 0% in the test on MYO3B; 0% in the test on NDR1; 22% with NDR2. Moreover, the “%Inh” value in the test on NEK10 is on record as 13%; in the test with NEK11, 0%; with NEK1 it was 0%; in the test on NEK2, 2%; in the test with NEK3, 7%; with NEK4, 0%. Moreover, the “%Inh” value in the test on NEK5 is recorded as 0%; in the test on NEK6, 14%.
For `CN1C(=O)C(Nc2ccc(Cl)c(C(=O)O)c2)=C(c2ccc(Cl)cc2)C1=O` [SB-404290], the “%Inh” value in the test with MST2 came to 0%; with MST3, 0%; in the test on MST4 it was 33%; in the test with MTOR, 0%; in the test on MUSK, 13%; in the test on MYLK2, 0%. In addition, the “%Inh” value with MYLK4 came to 5%; in the test with MYLK, 12%; in the test on MYO3A, 11%; in the test on MYO3B, 31%; in the test on NDR1, 0%; in the test on NDR2, 1%. Moreover, the “%Inh” value in the test on NEK10 was found to be 0%; in the test on NEK11 it was 30%; in the test on NEK1 it was 0%; in the test on NEK2 it was 5%; in the test on NEK3, 0%; in the test on NEK4 it was 21%. For the same molecule, the “%Inh” value in the test with NEK5 and in the test with NEK6 was 0% in each case.
Consider `C[C@@H]1CCCCN1c1cc(-c2ccc3c(N)n[nH]c3c2)nc(N)n1` [GSK2258759], for which the “%Inh” value with MST2 was determined as 0%; in the test with MST3, 7%; in the test with MST4, 0%; in the test with MTOR, 2%; with MUSK it was 5%; in the test with MYLK2, 0%. The “%Inh” value in the test with MYLK4 is recorded as 0%; with MYLK it was 5%; with MYO3A, 30%; in the test on MYO3B, 0%; with NDR1 it was 24%; with NDR2, 12%. In addition, the “%Inh” value is listed as 0% with NEK10; 0% in the test with NEK11; 0% in the test with NEK1; 3% in the test on NEK2; 10% in the test with NEK3; 0% in the test with NEK4. Further, the results for the “%Inh” value in the test on NEK5 and in the test with NEK6 were 8% and 0%, respectively.

Source of the values: paper PMC5540273 (PLoS ONE, 2017).
